Experimental findings from PubChem BioAssay AID720582 (The Scripps Research Institute Molecular Screening Center, 2013) are described below.

The whole screen tested about 370,000 compounds, of which about 2,300 (0.62%) were called active. The sample holds actives, similar compounds and a random draw of the others, so the mix is not that of the screen.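 How the source made its calls: active means inhibition above a per-campaign cutoff equal to the mean of compounds falling between control-based bounds plus 3 SD (cut at about 20% in these data); inactive means the rest.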

Chain of Disintegrin and metalloproteinase domain-containing protein 10 (Homo sapiens) (O14672 214-748 limits assumed): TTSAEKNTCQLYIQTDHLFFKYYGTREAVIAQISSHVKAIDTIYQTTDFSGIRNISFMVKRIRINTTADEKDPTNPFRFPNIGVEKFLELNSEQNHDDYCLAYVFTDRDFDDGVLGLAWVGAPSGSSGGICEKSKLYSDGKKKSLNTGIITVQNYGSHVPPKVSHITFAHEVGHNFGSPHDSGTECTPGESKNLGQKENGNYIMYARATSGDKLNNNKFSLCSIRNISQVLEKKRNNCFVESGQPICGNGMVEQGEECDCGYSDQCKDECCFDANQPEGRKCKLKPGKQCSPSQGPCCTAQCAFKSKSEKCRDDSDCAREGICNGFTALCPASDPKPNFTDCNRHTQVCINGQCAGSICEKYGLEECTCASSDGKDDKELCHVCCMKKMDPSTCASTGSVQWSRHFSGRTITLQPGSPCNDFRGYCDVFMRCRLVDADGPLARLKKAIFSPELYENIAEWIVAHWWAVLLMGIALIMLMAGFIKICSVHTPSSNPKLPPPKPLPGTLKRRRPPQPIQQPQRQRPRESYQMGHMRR

The test concerns the target Disintegrin and metalloproteinase domain-containing protein 10 (Homo sapiens) (UniProt O14672). As to the kind of experiment: human ADAM10 inhibitors, primary screen, biochemical, QFRET, HTS (AID 720582).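 Further: 0% = DMSO wells while the 100% control is not disclosed.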 The following applies: recombinant ADAM10, EDANS/DABCYL FRET peptide cleavage, 3 h; at 7 µM; stronger effect = higher value.
As a reminder, the inhibition is the relative decrease from the control value, in per cent. Take `COC(=O)N(NC(=O)C(O)(C(C)C)C(C)C)c1ccccc1`: the inhibition is -0.6% (inactive).

For `O=C(OC12CCCN(C1)/C(=C/c1ccccc1)C2)c1ccco1` (configuration not stated), the inhibition was 8.44% (inactive).

Regarding `CCn1c(=O)n2n(c1=O)[C@@]1(C=C3CCCC[C@H]32)N=C(NC(=O)c2ccccc2)N(Cc2ccccc2)[C@H]1Cc1ccccc1`, the inhibition was 9.57% (inactive).

For `Cc1ccc(C)c(NC(=O)NNC(=O)c2ccc3ccccc3c2O)c1`, the inhibition was -78.3% (inactive).

Turning to `Cc1ccc(NS(=O)(=O)c2ccc(C)c(NC(=O)COc3ccc4ccccc4c3)c2)c(C)c1`, the inhibition is 21.2% (active).

Turning to `O=C1CCC(C(=O)OCC(=O)Nc2ccc(OC(F)F)cc2)=NN1`, the inhibition is 5.49% (inactive).

`C[C@H]1[C@H](NC(=O)c2cccc(N(C)C)c2)CC[C@@]23CCCN2C(=O)CCC[C@@H]13`: the inhibition was -106% (inactive).

As to `O=C(NCC1COc2ccccc2O1)c1ccc(NC(=O)c2cc(F)ccc2F)cc1` (configuration not stated), the inhibition is -8.24% (inactive).

In the case of `CCOc1ccc(NC(=O)COc2ccc(S(=O)(=O)N3CCCC3)cc2)cc1`, the inhibition is 4.99% (inactive).

Consider `O=S1(=O)c2c(NCc3ccco3)cccc2Oc2ccccc2CN1Cc1cn(Cc2cccc(C(F)(F)F)c2)nn1`, for which the inhibition was -9.48% (inactive).

As to `O=C1c2ccccc2C(=O)N1CCOc1ccc(F)cc1`, the inhibition was 0.68% (inactive).

Take `CCOC(=O)Cn1c(SC)nc2sc3c(c2c1=O)CC(C)(C)OC3`: the inhibition was -52.7% (inactive).

For the compound `COC(=O)C1CN(Cc2cn(Cc3ccc(F)cc3)nn2)CCS(=O)(=O)N1Cc1ccc(Cl)cc1` (configuration not stated), the inhibition was 2.41% (inactive).

In the case of `CC(C)(C)c1ccc(C(=O)Nc2cc(Cl)c(Br)cc2C(=O)O)cc1`, the inhibition was 19.8% (active).

For the compound `C[C@@]12C(=O)N(c3cccc(Br)c3)C(=O)N1[C@H](c1ccc(Cl)cc1)[C@@H]1C(=O)N(C3CCCCC3)C(=O)[C@@H]12`, the inhibition is 31.7% (active).

Consider `CCC(=O)c1c(CC)c2n3c1=CC[C@H]3CC(Br)C=2` (some centres not stated), for which the inhibition is -7.64% (inactive).

With `Cc1ccc(C2CCN(C(=S)Nc3cccc(Cl)c3)C2)cc1` (configuration not stated), the inhibition was 8.61% (inactive).

In the case of `CNC(=O)C[C@H]1C(=O)N(c2ccc(OC)cc2)C[C@@H]1Cc1ccccc1`, the inhibition is -1.73% (inactive).

`COc1ccc(C2=NN(C(=O)CSc3nc(=O)n4ccc(C)cc4n3)C(c3ccc(C)cc3)C2)cc1` (configuration not stated): the inhibition is -4.74% (inactive).

`O=C(Cc1ccc(Cl)c(Cl)c1)Nc1ccc(SC(F)F)cc1`: the inhibition was 24.6% (active).

With `O=C(N[C@@H](Cc1c[nH]c2ccccc12)C(=O)O)OCC1c2ccccc2-c2ccccc21`, the inhibition is -1.67% (inactive).

With `COc1ccc(C(=O)OCCN2CCN(C3CN(Cc4cn(Cc5ccccc5F)nn4)S(=O)(=O)C3)CC2)cc1OC` (configuration not stated), the inhibition was -2.27% (inactive).

`O=C(CSc1nc2ccccc2s1)N=Nc1c(O)[nH]c2ccccc12`: the inhibition was 7.8% (inactive).

In the case of `COc1cc(SC)ccc1C(=O)Nc1nc(C)cs1`, the inhibition was -7.24% (inactive).

Regarding `NS(=O)(=O)c1ccc(CCNC(=O)c2ccc(Cl)cc2[N+](=O)[O-])cc1`, the inhibition was -0.8% (inactive).

Take `Cc1cccc(CCNS(=O)(=O)c2ccc3c(c2)NC(=O)CO3)c1`: the inhibition was 0.59% (inactive).

In the case of `Cc1ccc(N(CC(=O)Nc2cc(C)cc(C)c2)S(=O)(=O)c2cccc3nonc23)cc1`, the inhibition was 14.3% (inactive).

Take `O=C(COC(=O)CCCSc1nc2ccccc2[nH]1)Nc1ccc(Oc2ccccc2)cc1`: the inhibition is 23.7% (active).

`N#Cc1nc(COc2ccc(-c3ccccc3)cc2)oc1NCc1cccnc1`: the inhibition is 23.1% (active).

For `CCN(C(=O)[C@@H](C1CC1)[C@@H](O)c1ccc2ccccc2c1)c1ccccc1`, the inhibition was 7.43% (inactive).

Consider `Oc1oc(-c2ccccc2Br)nc1/C=N/c1ccccn1`, for which the inhibition was -33.4% (inactive).

For `Cc1cc(Nc2ccccc2)n(C(=O)c2ccc(N)cc2)n1`, the inhibition is 21.3% (active).

`Cc1ccc(C)c(NC(=O)c2ccc(OC(=O)c3ccco3)cc2)c1`: the inhibition was 0.79% (inactive).

On to `O=C(CSc1nc2ccccc2o1)N/N=C/c1ccccc1C(=O)O`, for which the inhibition is 5.59% (inactive).

As for `CC(C)(C)OC(=O)NCCCCCNC(=O)c1[nH]cnc1C(=O)Nc1nccs1`, the inhibition was -0.11% (inactive).

With `Cc1ccc(-n2c(SCC(=O)Nc3cccc4ccccc34)nnc2-c2ccco2)cc1`, the inhibition is 9.63% (inactive).

For `Cc1c(C=O)c2ccccc2n1CCOc1ccccc1`, the inhibition was 10.4% (inactive).

As to `Cn1c(CNc2nc(-c3ccccc3)cs2)nnc1SCC(=O)c1ccccc1`, the inhibition is 35% (active).

For `CCNC(=O)CN(c1ccc(C)cc1)S(=O)(=O)c1ccc(SC)cc1`, the inhibition was 2.9% (inactive).

With `COc1ccc(C2CC(c3ccccc3)=NN2C(=O)COC(=O)COc2ccccc2)cc1` (configuration not stated), the inhibition was 20.3% (active).

Consider `CCCCCc1c(-c2ccc(OC)c(OC)c2)ncn1CCc1ccccc1OC`, for which the inhibition is 22.3% (active).

For `O=C(CCS(=O)(=O)c1ccccc1)Nc1ccc(Cl)c(Cl)c1`, the inhibition is -2.68% (inactive).

For the compound `CCOc1ccc(N(CC(=O)Nc2c(C)n(C)n(-c3ccccc3)c2=O)S(=O)(=O)c2ccc(Cl)s2)cc1`, the inhibition is 7.29% (inactive).

With `N/C(Cc1ccc([N+](=O)[O-])cc1)=N\OC(=O)C1CCCCC1`, the inhibition was -1.46% (inactive).

In the case of `Cc1ccc(NC(=O)COC(=O)CNC(=O)c2ccc(Cl)cc2Cl)cc1S(=O)(=O)N1CCOCC1`, the inhibition is 7.22% (inactive).

Consider `Cc1ccc(CC2(C)C(=O)Nc3ccc(OC(F)(F)F)cc32)cc1` (configuration not stated), for which the inhibition was 5.38% (inactive).

For `O=C(NCCC1=CCCCC1)C1CCN(S(=O)(=O)c2ccc(Cl)s2)CC1`, the inhibition is -5.18% (inactive).

As to `O=C(CCCCCN1C(=O)C2C3C=CC(C3)C2C1=O)Nc1ccccn1` (configuration not stated), the inhibition was 2.11% (inactive).

On to `COC(=O)c1cccc(Cn2ccc3ccc(-c4ccc5ccn(C(=O)c6ccccc6C)c5c4)cc32)c1`, for which the inhibition is -41.7% (inactive).

Consider `CC(C)C(C#CC1CC1)N(Cc1ccc2c(c1)OCO2)C(N)=NC(=O)/C=C/c1cccc(C(F)(F)F)c1` (configuration not stated), for which the inhibition was -4.29% (inactive).

Consider `O=C(CCCCCN1C(=O)C2C3C=CC(C3)C2C1=O)Nc1ccccc1` (configuration not stated), for which the inhibition was 1.21% (inactive).

As for `CC[C@@]12C(=O)N(c3ccccc3)C(=O)N1[C@H](c1ccc(Br)cc1)[C@@H]1C(=O)N(C(C)(C)C)C(=O)[C@@H]12`, the inhibition is 15.3% (inactive).

Take `CNC(=S)N/N=C/c1ccc(OCc2ccccc2)c(Br)c1`: the inhibition is -17% (inactive).

As for `CCOC(=O)[C@]12CCCC3=C1N(CCC3)C(=O)[C@@H](CC(=O)NCC13CC4CC(CC(C4)C1)C3)C2`, the inhibition was 3.03% (inactive).

`COc1ccc(Cl)cc1NC(=O)CN(C)C(=O)CCCc1c[nH]c2ccccc12`: the inhibition was 56.1% (active).

In the case of `Nn1c(SCC(=O)Nc2cccc3ccccc23)nnc1-c1cc(-c2ccc(F)cc2)n[nH]1`, the inhibition was -0.59% (inactive).

For `COc1ccc([C@@H]2[C@@H]3C(=O)N(C(C)(C)C)C(=O)[C@@H]3[C@]3(Cc4ccccc4)C(=O)N(c4cccc(Br)c4)C(=O)N23)cc1`, the inhibition is 33.4% (active).

For the compound `FC(F)(F)c1cccc(NC(=S)OC2CCC23CCC(c2ccccc2)CC3)c1` (configuration not stated), the inhibition is 10.3% (inactive).

Consider `CCOc1ccc(-n2c(SCC(=O)Nc3cc(C)c(NC(=O)c4ccccc4)cc3OC)nnc2-c2cccc(Cl)c2)cc1`, for which the inhibition is 8.65% (inactive).

As for `COc1ccc(Cl)cc1NC(=O)COC(=O)C(CC(C)C)N1C(=O)C2CC=CCC2C1=O` (configuration not stated), the inhibition is 28% (active).

Consider `O=C(COC(=O)Cc1ccc(Br)cc1)Nc1ccc(N2CCOCC2)cc1`, for which the inhibition was -15.2% (inactive).

Consider `CCC(C(=O)Nc1ccc(C(C)C)cc1)c1ccccc1` (configuration not stated), for which the inhibition is 5.96% (inactive).

For `COC(=O)C1=C(C)N(C)C(C)=C(C(=O)OC)C1c1cccc(Br)c1`, the inhibition is 1.25% (inactive).

Turning to `O=C(NCCc1c[nH]c2ccccc12)OCc1cn(-c2c(F)cccc2F)nn1`, the inhibition was 2.44% (inactive).

Consider `O=C1C(=O)N(Cc2ccc(-c3ccsc3)cc2)c2ccc(OC(F)(F)F)cc21`, for which the inhibition was 3.17% (inactive).

Consider `Cc1ccc(S(=O)(=O)N2C[C@]3(O)C[C@@H]4C(=O)N(c5ccccc5)C(=O)[C@@H]4C[C@]3(OC(=O)NC3CC3)C2)cc1`, for which the inhibition is -2.91% (inactive).

As to `O=C(CN1CCCc2ccccc21)NCc1ccc(F)cc1`, the inhibition is 1.16% (inactive).

Regarding `CNC(=O)c1[nH]cnc1C(=O)N[C@@H](CC(C)C)C(=O)OC(C)(C)C`, the inhibition is 1.72% (inactive).

For the compound `COC(=O)CN1C(C)=Nc2ccc(Br)cc2C1c1ccccc1` (configuration not stated), the inhibition was -0.34% (inactive).

For `Cc1ccccc1NC(=O)C1CCN(c2ncccn2)CC1`, the inhibition is -49.2% (inactive).

On to `O=C(CCNS(=O)(=O)c1ccccc1C(F)(F)F)NCc1ccc2c(c1)OCO2`, for which the inhibition is 4.73% (inactive).

In the case of `CCOc1ccccc1-c1cc(C(=O)N/N=C(\C)c2cccnc2)c2ccccc2n1`, the inhibition was 0.58% (inactive).

`CSc1ccc(C=Nn2c(-c3ccc(F)cc3)n[nH]c2=S)cc1`: the inhibition was -11.4% (inactive).

As for `CC[C@@H](CCC(=O)N(c1ccccc1)c1ccccc1)C1CC1`, the inhibition was -6.31% (inactive).

In the case of `Cn1nc(C(F)(F)F)c(C(=O)Nc2cccc(C(F)(F)F)c2)c1SCc1ccc(Cl)cc1`, the inhibition is 43.5% (active).

Turning to `COc1ccc(CN2C(=O)N3Cc4cc(OC)ccc4C3CS2(=O)=O)cc1` (configuration not stated), the inhibition was 2.06% (inactive).

In the case of `CSCCC1NC2(C(=O)Nc3ccc(Cl)cc32)[C@@H]2C(=O)N(C3CCCC3)C(=O)[C@H]12` (some centres not stated), the inhibition is 11.7% (inactive).

Take `COCCCNC(=S)N1CCN(c2nc(-c3cccc(OC)c3)cs2)CC1`: the inhibition is 9.71% (inactive).

For the compound `CCOC(=O)c1cccc(NC(=O)CN(C)S(=O)(=O)c2ccc(-c3cocn3)s2)c1`, the inhibition is 8.22% (inactive).

Regarding `O=C(NCc1ccccc1)c1onc(CSc2nc3ccccc3[nH]2)c1C(=O)NCc1ccccc1`, the inhibition was 23.5% (active).

For `COc1cccc(C2CC(c3ccccc3)=NN2S(=O)(=O)c2ccccc2)c1OC` (configuration not stated), the inhibition is 29.9% (active).

Consider `O=C(NC(Cc1c[nH]c2ccccc12)C(=O)N/N=C/c1ccc(Br)cc1)c1cccs1` (configuration not stated), for which the inhibition was 28.1% (active).
